Results published in PubChem BioAssay (EPA / NIEHS).
Inconclusive results are not listed. The source made the active and inactive calls. Rule for the calls, unless noted: active = hit-call score of the fitted dose curve at least 0.9, where 1 is the maximum; inactive = score below 0.9.

How the values were obtained:
[1] = read-out: Human Leukocyte Antigen - DR isotype (HLADR), HLA-DRA (gene 3122); test: BSK_3C_HLADR: BioMAP Diversity Plus: 3C Assay for Human Leukocyte Antigen - DR isotype (HLADR) Biomarker Activity (AID 2283019); details: primary human endothelial cells (HUVEC); actives raise or lower the signal
Method in brief: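 HUVEC monoculture, HLA-DR measured by ELISA 24 h after chemical dosing. Fitted bidirectionally against DMSO baseline; parallel SRB staining assessed cytotoxicity, with 3C proliferation read by SRB at 48 h.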

[2] = read-out: Interleukin-8 (IL8), CXCL8 (gene 3576); test: BSK_3C_IL8: BioMAP Diversity Plus: 3C Assay for Interleukin-8 (IL8) Biomarker Activity (AID 2283020); details: primary human endothelial cells (HUVEC); actives raise or lower the signal
Method in brief: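 Primary human umbilical vein endothelial cells (3C system) were exposed to test chemical for 24 h, then IL-8 was quantified by ELISA. Responses were fitted bidirectionally against DMSO vehicle as baseline.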

[3] = read-out: Monokine induced gamma interferon (MIG), CXCL9 (gene 4283); test: BSK_3C_MIG: BioMAP Diversity Plus: 3C Assay for Monokine induced gamma interferon (MIG) Biomarker Activity (AID 2283021); details: primary human endothelial cells (HUVEC); actives raise or lower the signal
Method in brief: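 Primary human umbilical vein endothelial cells in the 3C system were exposed to chemical for 24 h, after which MIG was quantified by ELISA. Activity was fitted bidirectionally against DMSO as negative control and baseline.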

[4] = read-out: Matrix Metallopeptidase 1 (MMP1), MMP1 (gene 4312); test: BSK_BE3C_MMP1: BioMAP Diversity Plus: BE3C Assay for Matrix Metallopeptidase 1 (MMP1) Biomarker Activity (AID 2283024); details: primary human bronchial epithelial cells; actives raise or lower the signal
Method in brief: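 Primary human bronchial epithelial cells were dosed with test chemicals, and MMP1 levels were measured by ELISA 24 h later. Data were fitted bidirectionally against DMSO as the negative control and activity baseline.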

[5] = BSK_3C_Vis: BioMAP Diversity Plus: 3C Assay for Morphology Visualization (AID 2283025); details: primary human endothelial cells (HUVEC);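 note: fitted both ways so gain or loss versus DMSO counts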
Method in brief: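 Human umbilical vein endothelial cells in the 3C system were imaged by light microscopy 24 h after chemical dosing to record cell morphology. Activity was fitted bidirectionally against DMSO as negative control and baseline; the endpoint serves as a background control.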

[6] = read-out: Pselectin, SELP (gene 6403); test: BSK_4H_Pselectin: BioMAP Diversity Plus: 4H Assay for Pselectin Biomarker Activity (AID 2283026); details: primary human endothelial cells (HUVEC); actives raise or lower the signal
Method in brief: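 Primary human umbilical vein endothelial cells were exposed to test chemical for 24 h, then cell-surface P-selectin was quantified by ELISA. Activity was fitted bidirectionally against DMSO as negative control and baseline.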

[7] = BSK_4H_SRB: Viability Assessment in the BioMAP Diversity Plus: 4H Assay (AID 2283027); details: primary human endothelial cells (HUVEC);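 note: cells exposed to compound for 24 h before staining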
Method in brief: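 Absorbance at 560 nm of SRB-stained total protein served as the viability read-out in confluent primary human umbilical vein endothelium 24 h after chemical treatment. Curves were fitted bidirectionally against DMSO as negative control.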

[8] = read-out: Urokinase-type plasminogen activator receptor (uPAR), PLAUR (gene 5329); test: BSK_4H_uPAR: BioMAP Diversity Plus: 4H Assay for Urokinase-type plasminogen activator receptor (uPAR) Biomarker Activity (AID 2283030); details: primary human endothelial cells (HUVEC); actives raise or lower the signal
Method in brief: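 Human umbilical vein endothelial cells in the 4H system, 24 h after chemical dosing. Cell-surface uPAR measured by ELISA, fitted in both directions versus DMSO; cytotoxicity checked by SRB total protein in parallel cultures.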

[9] = read-out: Vascular endothelial growth factor receptor 2 (Homo sapiens) (UniProt P35968); test: BSK_4H_VEGFRII: BioMAP Diversity Plus: 4H Assay for Vascular endothelial growth factor receptor 2 (VEGFR2) Biomarker Activity (AID 2283031); details: primary human endothelial cells (HUVEC); actives raise or lower the signal
Method in brief: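 Primary human umbilical vein endothelial cells (4H system), 24 h exposure; cell-surface VEGFR2 measured by ELISA. Bidirectional fitting versus DMSO; cytotoxicity checked in parallel by SRB total-protein staining.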

[10] = read-out: Human Leukocyte Antigen - DR isotype (HLADR), HLA-DRA (gene 3122); test: BSK_BE3C_HLADR: BioMAP Diversity Plus: BE3C Assay for Human Leukocyte Antigen - DR isotype (HLADR) Biomarker Activity (AID 2283032); details: primary human bronchial epithelial cells; actives raise or lower the signal
Method in brief: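 Human primary bronchial epithelial cells in the BE3C system were exposed to chemicals for 24 h, after which HLA-DR levels were quantified by ELISA. Activity was fitted bidirectionally, gain or loss of signal, against DMSO as negative control and baseline.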

[11] = read-out: Vascular cell adhesion molecule 1 (VCAM1), VCAM1 (gene 7412); test: BSK_4H_VCAM1: BioMAP Diversity Plus: 4H Assay for Vascular cell adhesion molecule 1 (VCAM1) Biomarker Activity (AID 2283033); details: primary human endothelial cells (HUVEC); actives raise or lower the signal
Method in brief: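 Primary human umbilical vein endothelial cells were exposed to chemicals for 24 h, after which VCAM-1 was quantified by ELISA. Responses were fitted bidirectionally against DMSO as negative control and activity baseline.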

[12] = read-out: Interferon-gamma inducible Protein 10 (IP10), CXCL10 (gene 3627); test: BSK_BE3C_IP10: BioMAP Diversity Plus: BE3C Assay for Interferon-gamma inducible Protein 10 (IP10) Biomarker Activity (AID 2283034); details: primary human bronchial epithelial cells; actives raise or lower the signal
Method in brief: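 Human primary bronchial epithelial cells were exposed to chemicals for 24 hours, after which IP-10 levels were measured by ELISA. Data were fitted bidirectionally against DMSO, which served as the negative control and activity baseline.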

[13] = read-out: Monokine induced gamma interferon (MIG), CXCL9 (gene 4283); test: BSK_BE3C_MIG: BioMAP Diversity Plus: BE3C Assay for Monokine induced gamma interferon (MIG) Biomarker Activity (AID 2283035); details: primary human bronchial epithelial cells; actives raise or lower the signal;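 note: MIG protein measured by ELISA in BE3C cultures after 24 h of dosing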
Method in brief: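 MIG level was determined by ELISA after 24 h chemical treatment of primary human bronchial epithelial cells. Values were fitted bidirectionally with DMSO as the negative control and activity baseline.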

[14] = read-out: Transforming growth factor beta 1 (TGFb1), TGFB1 (gene 7040); test: BSK_BE3C_TGFb1: BioMAP Diversity Plus: BE3C Assay for Transforming growth factor beta 1 (TGFb1) Biomarker Activity (AID 2283036); details: primary human bronchial epithelial cells; actives raise or lower the signal
Method in brief: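 Human primary bronchial epithelial cells (BE3C system) were dosed with chemical and TGF-b1 levels measured by ELISA at 24 h. Activity was fitted bidirectionally relative to DMSO negative control as baseline.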

[15] = read-out: Plasminogen activator inhibitor-1 (PAI1), SERPINE1 (gene 5054); test: BSK_BE3C_PAI1: BioMAP Diversity Plus: BE3C Assay for Plasminogen activator inhibitor-1 (PAI1) Biomarker Activity (AID 2283037); details: primary human bronchial epithelial cells; actives raise or lower the signal
Method in brief: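 Human primary bronchial epithelial cells were exposed to chemical for 24 h, then PAI-1 was quantified by ELISA. Activity was fitted bidirectionally relative to the DMSO negative control baseline.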

[16] = read-out: urokinase plasminogen activator (uPA), PLAU (gene 5328); test: BSK_BE3C_uPA: BioMAP Diversity Plus: BE3C Assay for urokinase plasminogen activator (uPA) Biomarker Activity (AID 2283038); details: primary human bronchial epithelial cells; actives raise or lower the signal;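 note: uPA protein level quantified by ELISA in cell cultures; uPA read one day after compound addition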
Method in brief: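 Primary human bronchial epithelial cells, uPA measured by ELISA 24 h after dosing. Bidirectional change relative to DMSO; cytotoxicity checked in parallel cultures by sulforhodamine B total-protein staining.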

[17] = molecular target: human Vitamin D Receptor (VDR), VDR (gene 7421) (UniProt P11473); test: ATG_VDR_TRANS: Attagene TRANS-FACTORIAL HepG2 Assay for human Vitamin D Receptor (VDR) (AID 2283022; active = hit-call score of the fitted dose curve at least 0.9, where 1 is the maximum)
Method in brief: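 HepG2 cells were transiently transfected with GAL4-UAS reporter units and a chimeric VDR-Gal4 construct, then dosed for 24 hours. Reporter mRNA was quantified by RT-PCR, fluorescent labeling, HpaI digestion and capillary electrophoresis; gain of signal analysed vs DMSO.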

[18] = BSK_BE3C_SRB: Viability Assessment in the BioMAP Diversity Plus: BE3C Assay (AID 2283028); details: primary human bronchial epithelial cells
Method in brief: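 Human bronchial epithelial primary cells in confluent culture, 24 h after chemical dosing; total protein by 0.1% SRB staining after 10% TCA fixation, read at 560 nm. Bidirectional fitting versus DMSO baseline.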

[19] = read-out: Thrombomodulin, THBD (gene 7056); test: BSK_3C_Thrombomodulin: BioMAP Diversity Plus: 3C Assay for Thrombomodulin Biomarker Activity (AID 2283029); details: primary human endothelial cells (HUVEC); actives raise or lower the signal
Method in brief: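 Primary human umbilical vein endothelial cells (3C system) were exposed to chemical for 24 h, then thrombomodulin levels were measured by ELISA. Activity was fitted bidirectionally against the DMSO negative control as baseline.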

[20] = BSK_3C_SRB: Viability Assessment in the BioMAP Diversity Plus: 3C Assay (AID 2283023); details: primary human endothelial cells (HUVEC);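 note: fitted both ways against DMSO so a hit may be signal rise or drop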
Method in brief: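 Human umbilical vein endothelial cells in the 3C system, treated 24 h. Total protein measured by 0.1% sulforhodamine B staining after 10% TCA fixation, read at 560 nm; bidirectional fit versus DMSO.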

Measured: AC50

human Vitamin D Receptor (VDR), VDR (gene 7421), sequence (P11473 whole entry, looked up, the tested form may be a part): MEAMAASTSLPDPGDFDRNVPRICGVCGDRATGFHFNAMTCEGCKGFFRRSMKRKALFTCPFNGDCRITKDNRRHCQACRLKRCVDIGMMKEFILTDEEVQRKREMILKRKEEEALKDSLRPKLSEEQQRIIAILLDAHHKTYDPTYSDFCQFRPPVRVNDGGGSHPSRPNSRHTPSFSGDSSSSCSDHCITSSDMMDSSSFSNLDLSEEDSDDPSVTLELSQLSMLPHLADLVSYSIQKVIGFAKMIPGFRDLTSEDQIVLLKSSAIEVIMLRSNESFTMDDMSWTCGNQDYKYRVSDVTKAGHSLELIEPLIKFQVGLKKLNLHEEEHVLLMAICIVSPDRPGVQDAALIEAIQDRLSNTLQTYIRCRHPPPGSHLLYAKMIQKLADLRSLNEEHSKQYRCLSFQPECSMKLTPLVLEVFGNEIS

O=[N+]([O-])c1ccc(Cl)c(Cl)c1
inactive: [1] | [2] | [3] | [4] | [5] | [6] | [7] | [8] | [9] | [10] | [11] | [12] | [13] | [14] | [15] | [16]

NNC(N)=S
inactive: [17]

O=C(O)C1C(C(=O)O)C2(Cl)C(Cl)=C(Cl)C1(Cl)C2(Cl)Cl (stereo unspecified)
inactive: [1] | [2] | [3] | [5] | [6] | [7] | [8] | [9] | [10] | [11] | [12] | [13] | [14] | [15] | [16]

OCC1CO1 (stereo unspecified)
inactive: [1] | [2] | [3] | [4] | [5] | [7] | [18] | [19] | [8] | [9] | [10] | [11] | [12] | [13] | [14] | [15] | [16]

Nc1ccc(Cl)cc1
inactive: [1] | [2] | [3] | [5] | [6] | [7] | [8] | [9] | [10] | [11] | [12] | [13] | [14] | [15] | [16]

O=S(=O)(c1ccc(O)cc1)c1ccc(O)cc1
inactive: [17]

COP(=O)(CCC(=O)NCO)OC
inactive: [1] | [2] | [3] | [4] | [6] | [7] | [8] | [9] | [10] | [11] | [12] | [13] | [15] | [16]

CCN(CC)C1CCCCC1
inactive: [17]

c1ccc2c(c1)Nc1ccccc1S2
inactive: [1] | [2] | [3] | [20] | [5] | [7] | [19] | [8] | [9] | [10] | [11] | [12] | [13] | [14] | [15] | [16]

CCOP(=S)(OCC)SCSc1ccc(Cl)cc1
inactive: [2] | [3] | [5] | [7] | [8] | [9] | [10] | [12] | [13] | [14] | [15] | [16]
active: [1] 27.5 µM | [6] 12.6 µM | [11] 6.58 µM
